# In paper PMC5540273 (PLoS ONE, 2017):
# Tests used:
# Conditions in all cases: concentration: 1 μM,replicates: in singlicate; n = 1
# MLK1 = system: T1, MLK1
# T1 construct: gene MAP3K9
# MLK2 = system: MLK2
# MLK3 = system: MLK3
# MRCKA = system: MRCKA
# MRCKB = system: T2, MRCKB
# T2 construct: gene CDC42BPB
# MST1R = system: MST1R
# MST1 = system: T3, MST1
# T3 construct: gene STK4
# MST2 = system: T4, MST2
# T4 construct: gene STK3
# MST3 = system: T5, MST3
# T5 construct: gene STK24
# MST4 = system: MST4
# MTOR = system: MTOR
# MUSK = system: MUSK
# MYLK2 = system: MYLK2
# MYLK4 = system: MYLK4
# MYLK = system: MYLK
# MYO3A = system: MYO3A
# MYO3B = system: MYO3B
# NDR1 = system: T6, NDR1
# T6 construct: gene STK38
# NDR2 = system: NDR2
# NEK10 = system: NEK10
# 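Further: KINOMEscan kinase panel screen.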
Structure (SMILES),%Inh (MLK1) [%],%Inh (MLK2) [%],%Inh (MLK3) [%],%Inh (MRCKA) [%],%Inh (MRCKB) [%],%Inh (MST1R) [%],%Inh (MST1) [%],%Inh (MST2) [%],%Inh (MST3) [%],%Inh (MST4) [%],%Inh (MTOR) [%],%Inh (MUSK) [%],%Inh (MYLK2) [%],%Inh (MYLK4) [%],%Inh (MYLK) [%],%Inh (MYO3A) [%],%Inh (MYO3B) [%],%Inh (NDR1) [%],%Inh (NDR2) [%],%Inh (NEK10) [%]
O=C(NCCNc1ccnc(NCc2ccc(F)cc2)n1)c1cc2ccccc2s1 [GSK1379944],5,0,0,10,69,4,0,0,1,0,1,5,0,1,14,0,0,0,0,0
Cc1cc(C(=O)Nc2ccc(Oc3ccc4nc(NC(=O)C5CC5)cn4n3)cc2)nn1-c1ccccc1,20,43,4,28,0,0,13,0,0,0,9,59,0,5,9,0,21,8,3,0
NC(=O)c1cc(-c2ccccc2)cc2c(C3CCNCC3)c[nH]c12 [GSK301362],9,12,0,18,13,40,43,86,0,0,3,21,40,99,15,0,0,0,0,24
CN(C)CC(O)COc1ccc(Nc2nccc(-c3cnn4nc(N5CCOCC5)ccc34)n2)cc1 (stereo not shown) [GW767488],0,18,18,0,3,16,0,0,0,46,6,0,38,46,48,33,0,49,0,80
Cl.Cl.NC[C@H](CC1CCCCC1)NC(=O)c1cc(Br)c(-c2ccnc3[nH]ccc23)s1 [GSK1581427],0,0,0,86,99.4,11,0,0,0,10,6,3,19,99.7,40,0,0,95.1,82,0
COc1ccc(C[C@@H](CN)NC(=O)c2cc(Br)c(-c3ccnc4[nH]ccc34)s2)cc1.Cl.Cl [GSK1389063],13,0,0,89,99.4,40,0,34,0,54,17,20,52,98.5,99.6,10,0,96.8,78,23
Nc1nc(Nc2ccccc2)cc(-c2ccc3c(N)n[nH]c3c2)n1 [GSK2225749],0,14,0,0,1,0,7,5,5,0,13,4,51,16,0,0,0,0,0,0
C[C@H]1Oc2cc(cnc2N)-c2c(nn(C)c2C#N)CN(C)C(=O)c2ccc(F)cc21,13,0,23,0,16,0,19,19,4,0,0,11,18,10,10,10,17,31,25,19
